This passage reports median seed-adjusted z-score results from PubChem BioAssay AID1347426 (Functional Genomics Laboratory (NCATS/FGL), 2020).

The whole screen tested about 31,000 sequences, of which about 1,400 (4.5%) were called active. This is one part of a sample in which actives are shown more often than they occur.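 Rule for the calls: active = median seed-adjusted z-score above 1 or below -1; inactive = the rest.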

The assay can be described thus: Novel Modifiers of Survival Motor Neuron (SMN) Protein: Gene Identification via Genome-wide siRNA Screen.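 Note: luminescence tracks full-length SMN protein made from the SMN2 reporter.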 The following applies: HEK293T SMN2-luciferase reporter, siRNA knockdown, 72 h; actives lie on both sides. The source says:
Spinal muscular atrophy (SMA) is the most common neuromuscular autosomal recessive disorder and one of the leading genetic causes of infant death. SMA results from mutations inducing loss of function or deletion in the survival of motor neuron-1 gene (SMN1), leading to deficiency of the survival motor neuron (SMN) protein. Although a second nearly identical gene, SMN2, is retained in humans, its expression primarily produces an aberrantly spliced isoform that is largely unstable and quickly degraded. We performed a genome-wide RNAi screen using a cell-based reporter assay to identify genes and pathways that modulate SMN protein stability. The screen identified over 200 genes that led to the greatest increase or decrease in luciferase expression.
Using HEK293T cells stably expressing a luciferase reporter that combines the promoter and splicing based cassettes in tandem with the major portion of the native SMN2 cDNA with luciferase, we performed a genome-wide RNAi screen to identify modulators of SMN protein levels. Luciferase is expressed when full-length SMN protein is generated with luminescence signal proportional to SMN protein levels. Our luciferase-based reporter assay was used to screen Ambion Silencer Select Human Druggable Genome siRNA library (10418 genes, 3 unique siRNAs per gene) using lipid-based reverse transfection.
Briefly, 1 pmol of each siRNA was spotted to a well of a 384-well plate (Corning, Corning, NY) and 20 microL of serum-free DMEM containing […] of Lipofectamine RNAiMax (Life Technologies, Carlsbad, CA) was then added to each well. Transfected cells were maintained at 37 degrees C in 5% CO2 for 72 hours, 20 microL of ONE-Glo Reagent (Promega) was added to wells for luciferase quantification. Raw luminescence reads were normalized to Ambion(R) Silencer(R) Negative Control #2 siRNA, then log10 transformed. A robust statistical measure of median absolute deviation (MAD) to standardize siRNA activities from each screen. Common Seed Analysis was used to help prioritize clean hits as opposed to those appearing to arise from seed based off-target effects. Candidate modulators were defined as the genes having a MAD score greater than 1.0 or less than -1.0.
(A reporter such as luciferase makes a cellular process visible.)
As to GGUCUGUACUGGGAUUCAUTT against PKD2L2, the median seed-adjusted z-score is -0.0723 (inactive).
The same measure for AGUCUGUCCGAGUACUUCATT against LFNG: -0.13 (inactive); for CCGUAUGUUUUGCUGCAAATT against ABCC4: -1.66 (active); for GUAUCGAAGUGGAGACAAUTT against NELL1: -0.466 (inactive).
The same measure for CAUAGAAGCGGAUACUUAUTT against GALM: -0.111 (inactive); for CUCCUUCCCGGAUGAUUUATT against KLF17: -0.131 (inactive); for AAGACAAGCUAAAAAUGAUTT against YWHAE: 1.38 (active).
For GACUCUAUGCUGAUAAUGATT against ADIPOQ the value was 0.557 (inactive).
Take GAGCUGUAUUUCUAUGUCATT against PLXNA3: the median seed-adjusted z-score is 0.255 (inactive).
The same measure for CCAUGUACGUCAUCCCAUUTT against PCK1: -0.401 (inactive); for GAGUCACAAUCGCAUGAAATT against FKBP9: 0.359 (inactive).
The same measure for GGAUAGGAGUCAUCAGCCUTT against SSTR3: 0 (inactive); for CCCUCGAAUUCGCAUAGAATT against DIS3: 0.266 (inactive); for GAGCAGAUCUUUUUAUGCATT against ZNF664: 1.08 (active).
GCACUCAUGUCAUACUGAATT against LIPA: the median seed-adjusted z-score is 0.535 (inactive).
The same measure for CUCCUGCUGCAAAACAAUATT against SLC25A6: -0.928 (inactive).
Consider CCUACCAUCUUGUCCCUAATT against SLC7A6, for which the median seed-adjusted z-score is -0.0877 (inactive).
The same measure for AUACUACGUUGAUUACAAATT against LRRTM1: -0.528 (inactive); for GAUAAUUCCAUGACAUUAUTT against CYP39A1: 0.196 (inactive).
The same measure for CCAAAUACAUCGCAUUAGATT against GTPBP4: 1.01 (active); for GAACAAUGAGUAUAUCCUATT against PPP2R5B: 0.237 (inactive); for GUCGAGUAUUCAUCCGAGATT against DHX57: -0.138 (inactive).
As to GGGAUAUUUUCUACGCUUUTT against DNAH5, the median seed-adjusted z-score was -0.45 (inactive).
The same measure for CGAAAGGAAACCUAACGAATT against HIVEP2: 0.294 (inactive); for CGCGGUGCAUAUGAAGAUATT against PIGM: 1.36 (active).
The same measure for GUUGCAAACUUAUCGAGGATT against CCT2: -0.0508 (inactive); for AAGAGUCAGUUUUCAGAUATT against CHID1: 0.199 (inactive); for AACUCGCUGUUGUACCUGATT against CPSF1: 3.29 (active).
For GCUCUGAAUUCAGUGUUUATT against HTR3E the value was -0.717 (inactive); for GUGUCUCAGGGAUAGGUAATT against MICAL2, -0.0224 (inactive).
